The panel holds about 83,000 compounds, 20% with a hit somewhere; the sample as a whole holds those more often.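 Cell lines were cultured in 96-well plates, exposed to a single compound concentration, and assessed for percent growth 48 hours later.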 Activity calls are given as the source filed them. Rule for the calls: active = growth percent below 10; inactive = the rest.
test system: MDA-MB-468 breast; assay: NCI-60 one-dose screen, 48 h (100 = growth as untreated, 0 = no growth, -100 = all killed); details: 10 µM unless noted

SMILES | growth
Cc1cc(C)c2c(n1)sc1c(Nc3ccc(Cl)cc3)ncnc12 | 19% (inactive)
CC1(/C=C/c2ccc(-c3ccccc3)cc2)CCn2cnc3ncnc(c32)N1O (stereo not given) | -5.41% (active)
O=[N+]([O-])c1ccc(N/N=C/C2CCCCCC2)c([N+](=O)[O-])c1 | 86.4% (inactive)
COc1cc(/C=C(\C#N)C(=O)c2ccccc2)ccc1OCc1ccccc1 | 96.4% (inactive)
CCCCNC(=O)NS(=O)(=O)c1ccc(N2N=C(c3ccc(C)cc3C)CC2c2ccc(OC)cc2)cc1 (stereo not given) | 65.1% (inactive)
O=C(Cc1ccc(/C=C/C(=O)c2ncc[nH]2)cc1)Nc1ccc(Cl)cc1 | 9.49% (active)
COC1=CC(c2ccc[nH]2)=N/C1=C\c1[nH]c(C)c(CC(=O)OCc2ccccc2)c1C | -24.6% (active)
Nn1c(CN2CCN(c3cc4c(cc3F)c(=O)c(C(=O)O)cn4C3CC3)CC2)n[nH]c1=S | 99.2% (inactive)
O=C(Nc1cccc(Cl)c1)Nc1nc2ccc([N+](=O)[O-])cc2o1 | -4.51% (active)
CC(Br)C(Br)c1cc2c(cc1Br)OCO2 (stereo not given) | 96.8% (inactive)
COc1ccc(/C(C)=C(/c2ccc(OCCCN(C)C)cc2)c2ccc(OC(=O)c3ccccc3)cc2)cc1 | 94.9% (inactive)
O=C1c2ccccc2C(=O)C1c1ccc(Br)cc1 | 115% (inactive)
CCOc1ccc(-n2c(-c3cc(OC)c(OC)c(OC)c3)nnc2-c2ccc(OC)cc2N)cc1 | 1.83% (active)
Cn1c(=O)c2[nH]c(CC(=O)O)nc2n(C)c1=O | 107% (inactive)
Cc1c(Cl)cccc1NC(=O)c1sc2nc3c(cc2c1N)CCCC3 | 15.1% (inactive)
O=C(Oc1ccc([N+](=O)[O-])cc1)c1ccc(CBr)cc1 | 84.9% (inactive)
COc1ccc(-c2nc3c(c(-c4ccc(Cl)cc4)nn3-c3ccccc3)c(-c3ccccc3)c2C#N)cc1 | 108% (inactive)
CCC(CC)COC(=O)c1ccc(O)c(O)c1 | 80.6% (inactive)
O=c1c2cccc3c(Nc4ccccn4)ccc(c32)c2nc3ccccc3n12 | -22.4% (active)
CCN1C(=O)/C(=c2\sc3n(c2=O)NC2C(N=3)N(CC)C(=O)N2CC)c2ccccc21 (stereo not given) | 27% (inactive)

SMILES | growth
Cc1ccc(-c2nc(/C=N/Nc3cc(C)nc4ccc(Cl)cc34)c(C)o2)cc1 | -76% (active)
C=C(C)[C@@H]1CC[C@]2(C(=O)OC)CC[C@]3(C)[C@H](CC[C@@H]4[C@@]5(C)C/C(=C/c6cccc(I)c6)C(=O)C(C)(C)[C@@H]5CC[C@]43C)[C@@H]12 | 86.7% (inactive)
O=C1Nc2ccccc2/C1=C/c1cccn1CCCCn1c2ccccc2c(=O)c2ccccc21 | 51% (inactive)
CSc1nc(-c2ccc(F)cc2)c(C#N)c(N2CCOCC2)n1 | 87.3% (inactive)
O=C(O)/C=C(\c1nc2ccc([N+](=O)[O-])cc2[nH]1)c1cc(Cl)ccc1O | -2.53% (active)
CCN(CC)Cc1cc(Nc2ccnc3ccc(OC)cc23)ccc1O | -3.96% (active)
COc1ccc(C2CC(c3cccc(Nc4ccnc5cc(Cl)ccc45)c3)=NN2c2ccc(Cl)cc2)cc1 (stereo not given) | 64% (inactive)
COc1ccc(-c2nn(-c3cccc(Cl)c3)cc2C=C(C#N)C#N)cc1 | -2.82% (active)
Cn1cc(-c2csc(-c3cn(CCN)c4ccc(Br)cc34)n2)c2cccnc21 | 28.6% (inactive)
NC(=S)N/N=C(/c1cccs1)C1CC1 | 37.4% (inactive)
O=C(Nc1ccsc1C(=O)NC1CCCCC1)c1ccc(F)cc1 | 101% (inactive)
CCN(CCN(C)C)C(=O)CNCc1cc(C(N)=O)ccn1 | 101% (inactive)
O=C(NCCNc1nccc(-c2c(-c3cccc(O)c3)nc3sccn23)n1)c1cccc(C(F)(F)F)c1 | 70.5% (inactive)
COc1ccc(C(=O)c2cc3c(N)c(C(=O)Nc4cccc5ccccc45)sc3nc2C)cc1 | -0.26% (active)
CCCCCC(=O)OCc1ccccc1 | 97.3% (inactive)
Cc1ccc(C(O)C2CC2)cc1 (stereo not given) | 103% (inactive)
CC#Cc1nc2ccccc2c(=O)[nH]1 | 14.8% (inactive)
CCCCCCNC(=O)c1cc(NCc2cc(O)ccc2O)ccc1O | 65.6% (inactive)
CCn1c2ccccc2c2cc(C(O)c3cccc4ncccc34)ccc21 (stereo not given) | 14.2% (inactive)
CCCCCCCCCCC(CN(CC)CC)C(O)c1ccccc1 (stereo not given) | -61.2% (active)
